Sm TGR block – S. mansoni TGR enzyme inhibition | Q962Y6 | purified TGR, DTNB reduction, TNB absorbance 405 nm | Potency, µM (doses to about 114 µM), actives largely listed as inhibitors | 360,000 tested, 3% active; also: nearly all actives have a fitted effect of over 60% in size
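TGR 20 nM + NADPH 100 uM (dispensed conc.), cpd preinc 15 min RT; start with NADPH (500 uM addition) then DTNB (15 mM addition). Kinetic TNB absorbance, 405 nm filter. Four-parameter Hill fit across titration.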
Giardia FBPA inh – inhibitors of Giardia lamblia fructose-1,6-bisphosphate aldolase | A8B2U2 | purified Giardia FBPA | Potency, µM (highest dose often 59.6 µM), usual class: inhibitors | 290,000 tested, 0.71% active | AID 2451; also: nearly all actives have a fitted effect of over 55% in size
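Giardia FBPA (40 nM reagent) was preincubated 10 min at RT with compound (up to 57.5 uM final), then substrate plus GAPDH/TPI/NAD/arsenate coupling system with diaphorase/resazurin was added; resorufin fluorescence (525/598 nm) was read after 20 min.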
TbPYK inhibitor – blocks Trypanosoma brucei pyruvate kinase; Potency, µM (titrated, usually from 76.8 µM), hits mostly inhibitors; Q57TT1; TbPYK enzyme, Kinase-Glo Plus ATP luminescence, 45 min; 410,000 tested, 0.12% active; also: nearly all actives have a fitted effect of over 50% in size
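Screened from lowest to highest concentration, compounds were pinned into TbPYK/substrate mixtures, and ADP (130 uM final) was added. Plates sat at room temperature for 45 min prior to Kinase-Glo Plus detection by luminescence.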
Shiga toxin inh – blocks Shiga toxin action in Vero cells; AID 2315; Vero cells, Shiga toxin protein synthesis inhibition reporter; inhibition, % at 38.7 µM; 290,000 tested, 9.2% active; in the data active = inhibition mostly above about 28%, no sharp cut-off; inactive = mostly below about 43%
LmPK inh – LmPK (Leishmania mexicana) enzyme inhibition; Q27686; purified LmPK, Kinase-Glo ATP luminescence, 1 h; Potency, µM (highest dose often 57.5 µM), usual class: inhibitors; 290,000 tested, 0.37% active; AID 1721
Target sequence (Q27686 whole entry, looked up): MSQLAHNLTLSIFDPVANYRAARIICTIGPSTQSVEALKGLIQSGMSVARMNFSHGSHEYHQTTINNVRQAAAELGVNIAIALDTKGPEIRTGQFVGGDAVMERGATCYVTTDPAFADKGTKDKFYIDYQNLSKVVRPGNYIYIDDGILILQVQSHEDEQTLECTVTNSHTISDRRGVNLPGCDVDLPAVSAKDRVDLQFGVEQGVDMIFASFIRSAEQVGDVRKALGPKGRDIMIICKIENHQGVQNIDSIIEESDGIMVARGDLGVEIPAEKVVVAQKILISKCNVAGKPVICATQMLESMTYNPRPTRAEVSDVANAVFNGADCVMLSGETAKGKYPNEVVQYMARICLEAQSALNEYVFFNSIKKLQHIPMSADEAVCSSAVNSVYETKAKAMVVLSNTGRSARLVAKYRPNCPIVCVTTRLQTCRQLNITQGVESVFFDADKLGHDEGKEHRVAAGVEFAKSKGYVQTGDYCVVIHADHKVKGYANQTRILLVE
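Screened at intermediate enzyme activity to detect both inhibitors and activators: LmPK at 0.1 nM, with a 0.5 nM enzyme column as activation reference. PEP 0.5 mM, ADP 0.1 mM; ATP detected by luminescence after 1 h.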
Cycloheximide cs – affects cycloheximide protein synthesis inhibition readout, counter-screen; cell reporter, cycloheximide protein synthesis inhibition counterscreen; max response, %; 300,000 tested, 12% active; AID 2314; in the data active = max response mostly above about 13%, no sharp cut-off; inactive = mostly below about 14%; also: read at 38.3 µM for the half of the compounds with a filed dose
Numbers stand for hits; - = inactive; ? = inconclusive; . = no result shown; ! = a repeat was not active; [ ] = another dose, or the depositor's remark. Shown is part of a subset that was picked to be rich in hits. Unless noted, calls follow the shape of the dose curve; as a rule, active = well fitted curve in the direction sought with a large enough effect; inconclusive = small, poorly fitted or top-dose-only effect, or another doubt; inactive = no such curve, though single readings can be large; an effect the other way counts as inactive or inconclusive.

SMILES | Sm TGR block | Giardia FBPA inh | TbPYK inhibitor | Shiga toxin inh | LmPK inh | Cycloheximide cs
COc1ccc(-c2coc3ccc(OC4OC(COC(C)=O)C(OC(C)=O)C(OC(C)=O)C4OC(C)=O)c(OC(C)=O)c3c2=O)cc1 (stereo not given) | . | - | . | . | . | .
CCOC(=O)c1ccc(NC(=O)Nc2ccc3c(c2)OCCO3)cc1 | - | - | - | 32.2 | - | 13.2
CC1CC1C(=O)Nc1nc(-c2ccccc2)cs1 (stereo not given) | - | - | - | 84 | - | 39
O=C(NN=C1CCCCCCC1)c1ccc(F)cc1 | - | - | - | 76 | - | 24
Cc1ccc(C)c(OCc2cc(C(=O)N3CCN(c4ccccc4C)CC3C)no2)c1 (stereo not given) | - | - | - | 113 | - | 31
CCSc1nc2c([nH]c3ccccc32)c(=O)n1-c1ccc(OC)cc1 | - | . | - | . | . | .
Cc1ccc(CSC2=Nc3ccccc3C3=NC(CCC(=O)NCCc4ccccc4)C(=O)N23)cc1 (stereo not given) | - | . | - | . | . | .
O=C(CCC(=O)N(CC(=O)NC1CCCCC1)c1ccc2c(c1)OCCO2)Nc1ccccn1 | - | - | . | - | - | 20.6
O=C(c1cc2c(=O)n3ccccc3nc2s1)N1CCc2ccccc2C1 | ? | ? | . | - | - | 11
COc1ccccc1-[n+]1c(C)cc(/C=C2\Sc3ccccc3N2C)cc1C | - | - | - | - | - | 32
O=C(CSc1nc(-c2ccccc2)cs1)NCCN1C(=O)CSC1=O | - | - | - | - | - | 30
COc1ccc(-c2nc3ccccc3nc2-c2ccccc2)cc1OC | - | - | - | - | - | -
CCN(CC)C(=O)CCc1nnc(Cc2cccc(C(F)(F)F)c2)o1 | - | - | - | - | - | -
COc1ccccc1OCc1nnc(SCC(=O)NCc2ccco2)n1-c1ccccc1 | - | - | - | - | - | 11.7
Cc1ccc(NC(=O)C2CCCN(c3nnc(-n4c(C)ccc4C)s3)C2)c(C)c1 (stereo not given) | ? | . | - | . | . | .
CCOC(=O)/C(C)=N/Nc1nc(-c2ccc(NC(C)=O)cc2)cs1 | 11µM | ? | - | - | - | 18
CC(=O)n1cc([C@H]2C=C(C(=O)NCc3ccccc3)O[C@@H](OCCCCO)C2)c2ccccc21 | ? | ? | - | - | - | -
Cc1ccnc(NC(=O)c2cccc(S(=O)(=O)N3CCN(c4ccccc4)CC3)c2)c1 | - | . | - | . | . | .
Cc1ccc(/C=C/C(=O)c2ccccc2O)cc1 | - | - | - | 87.7 | - | 39.7
CC(=O)Nc1ccc(S(=O)(=O)Nc2cccc(-c3ccc(N4CCC(C)CC4)nn3)c2)cc1 | - | . | - | . | . | .
c1ccc(-c2csc(Nc3ncccn3)n2)cc1 | - | - | - | 54 | - | -
CCc1nn(CC(=O)Nc2cccc(C(C)=O)c2)c(=O)c2cc3sccc3n12 | - | . | - | . | . | .
CCCc1cc(=O)[nH]c(SCC(=O)N2N=C(c3ccc(Cl)cc3)CC2c2ccco2)n1 (stereo not given) | - | - | - | - | - | -
C=CCN(c1ccc(C(=O)Nc2ccc3c(c2)OCO3)cc1)S(C)(=O)=O | - | - | - | - | - | 13
N#Cc1ccccc1-c1ccc2ncnc(NCCN3CCOCC3)c2c1 | . | - | . | . | . | .
SMILES | Sm TGR block | Giardia FBPA inh | TbPYK inhibitor | Shiga toxin inh | LmPK inh | Cycloheximide cs
CC(Oc1ccc(C(=O)NCCc2ccccc2)cc1)C(=O)O (stereo not given) | - | - | - | - | - | -
CN1CCN(CC(=O)Nc2nc(-c3c[nH]c4ccccc34)cs2)CC1 | - | ? | - | 62 | - | 22
CC1CCCN(CCC(=O)c2ccc(Br)cc2)C1 (stereo not given) | - | - | - | - | - | -
CCOC(=O)/C(C#N)=C/c1cc(C)n(-c2ccc(C)cc2)c1C | - | - | - | - | - | 18.5
CCN(CC)CCOC(=O)c1ccc(NC(=O)c2cc3cccc(OC)c3oc2=O)cc1 | - | . | - | . | . | .
O=C(Nc1cccc(C(F)(F)F)c1)NC1CCCCC1 | - | - | - | - | - | -
CCc1cccc(C)c1NC(=O)C(CC)n1ncn2c(cc3cc(C)ccc32)c1=O (stereo not given) | - | . | - | . | . | .
COC(=O)/C=c1\sc2ncnn2c1=O | 1.4µM | ? | ? | - | - | -
CCOc1cc(/C=C2\C(=O)N(c3ccc(C(N)=O)cc3)N=C2C)ccc1OC(=O)c1cccs1 | - | - | - | - | - | -
COc1cccc(CNC(=O)CCc2c(C)nc3c(c2C)c(=O)n(C)c(=O)n3C)c1 | - | . | - | . | . | .
CCOC(=O)c1ccc(NCc2ccc3c(c2)OCO3)cc1 | - | - | - | 66.0 | - | 34.7
Cc1cccc(NC(=O)c2cccs2)n1 | - | - | - | 78 | ? | 38
O=C(Nc1cccc(O)c1)c1cc(-c2ccco2)on1 | - | - | - | 48.9 | ? | 22.2
CO[C@@]1(NC(=O)CSC[C@@H](N)C(=O)O)C(=O)N2C(C(=O)O)=C(CSc3nnnn3C)CS[C@@H]21 | . | . | - | . | . | .
CCC(C(=O)NC1CCCC1)N(C(=O)Cn1nnc(-c2ccc(C)cc2)n1)C1CCCC1 (stereo not given) | . | . | - | . | . | .
COc1ccc(CNC(=O)CCc2c(C)c3ccc(OC)c(C)c3oc2=O)cc1OC | - | . | - | . | . | .
CCn1c(=O)c2c(nc3n2CCN3c2ccc(OC)cc2)n(C)c1=O | - | . | - | . | . | .
Cc1c(C(=O)OCC2CCCO2)[nH]c2c1C(=O)CC(c1ccco1)C2 (stereo not given) | ? | - | - | - | - | -
CC1(C)CC(=O)c2cc(C(=O)O)c(=O)n(-c3ccccc3)c2C1 | - | - | - | - | - | -
COc1ccc(-c2cc3ccc(F)cc3cn2)cc1 | . | . | - | . | . | .
COc1ccc2nc(NC3=NCCN3)sc2c1 | - | - | - | 28.1 | - | 55.2
O=C(NC1CCCC1)c1cc2c(=O)n3ccccc3nc2s1 | - | . | - | . | . | .
CCCCCNC(=O)CCc1ccccc1 | - | - | - | - | - | 13
CC1CN=C(NCc2ccccc2Cl)S1 (stereo not given) | - | - | - | 41.8 | - | 24.6
Cc1ccc(O)c(-c2cc(-c3ccccc3[N+](=O)[O-])[nH]n2)c1 | - | - | - | 44.4 | - | 19.9
SMILES | Sm TGR block | Giardia FBPA inh | TbPYK inhibitor | Shiga toxin inh | LmPK inh | Cycloheximide cs
COc1ccc(/C=C(\CC(=O)O)c2nc3ccccc3s2)cc1O | - | - | - | 72 | - | -
Cc1cc(Br)ccc1NC(=O)c1sc2nc3n(c(=O)c2c1C)CCCC3 | 22µM | . | - | . | . | .
Cc1cc(C(=O)N2CCCC(N3CCN(c4cccc(Cl)c4)CC3)C2)nn1C (stereo not given) | - | . | - | - | - | 18.9
COCCCNC(=O)CS(=O)Cc1nc(-c2cccc(OC)c2)oc1C (stereo not given) | 40µM | - | . | - | - | -
CCCCc1ccc(-c2nc(-c3ccncc3)no2)cc1 | - | - | - | 72.9 | - | 39.0
COc1ccc(C2=NC3(CCCCCC3)N(CC(=O)Nc3ccc(C)c(C)c3)C2=O)cc1 | - | . | - | . | . | .
Cc1nc2ccccc2c(=O)n1/N=C/c1ccccc1Cl | - | - | - | 72 | - | 33
O=C(N/N=C1\CC2CC=CC12)c1ccccc1Cl (stereo not given) | - | - | - | 85 | - | 21
Cc1cc(C)c(NC(=O)CNC(=O)COC(=O)C2=COCCO2)c(C)c1 | - | . | - | . | . | .
CCCN1CCCc2cc(CN(CCCN3CCOCC3)C(=O)Nc3ccc(Cl)c(Cl)c3)ccc21 | - | . | - | . | . | .
CCOC(=O)C1CCCN(C(=O)CSc2ccc(NC(C)=O)cc2)C1 (stereo not given) | - | - | - | - | - | -
